# PubChem BioAssay (EPA / NIEHS)
# Records with an inconclusive call do not appear. Activity calls are given as the source filed them. How the source made its calls: active means hit-call score of the fitted dose curve at least 0.9, where 1 is the maximum; inconclusive means response in the unintended direction; inactive means score below 0.9.
# Legend:
# [1] = target: human Esterase Plasma (ES), BCHE (gene 590) (UniProt P06276); assay: NVS_ENZ_hES: NovaScreen (NVS) Enzymatic Assay for human Esterase Plasma (ES) (AID 2283157)
# How it was run: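 Cell-free enzyme assay using esterase extracted from human plasma; colorimetric absorbance read 0.25 hour after dosing. Single-concentration duplicate screen at 25 uM, then concentration-response up to 50 uM; loss of signal scored against DMSO baseline.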
# [2] = target: human Matrix Metalloproteinase-3 (MMP3), MMP3 (gene 4314) (UniProt P08254); assay: NVS_ENZ_hMMP3: NovaScreen (NVS) Enzymatic Assay for human Matrix Metalloproteinase-3 (MMP3) (AID 2283185)
# How it was run: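 Cell-free recombinant human MMP3 activity, fluorescence intensity read 1 h after dosing. Primary screen duplicate at 25 uM, actives retested in concentration series; loss of signal vs DMSO baseline.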
# [3] = target: human Colony Stimulating Factor 1 Receptor (CSF1R), CSF1R (gene 1436) (UniProt P07333); assay: NVS_ENZ_hCSF1R: NovaScreen (NVS) Enzymatic Assay for human Colony Stimulating Factor 1 Receptor (CSF1R) (AID 2283150)
# How it was run: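 Cell-free recombinant human CSF1R kinase with fluorescent substrate, product separated by electrophoretic mobility shift; read 1 h after dosing. Primary screen at 25 uM in duplicate, actives then in concentration-response up to 50 uM, relative to DMSO.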
# [4] = target: human Elastase, ELANE (gene 1991) (UniProt P08246); assay: NVS_ENZ_hElastase: NovaScreen (NVS) Enzymatic Assay for human Elastase (AID 2283153)
# How it was run: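 Cell-free elastase from human neutrophils, 1.5 h after dosing, activity read by absorbance. Primary screen in duplicate at 25 uM; hits (e.g., 30% inhibition) rerun in singleton concentration-response up to 50 uM, fitted versus DMSO.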
# [5] = target: human Ephrin type-A Receptor 1 (EphA1), EPHA1 (gene 2041) (UniProt P21709); assay: NVS_ENZ_hEphA1: NovaScreen (NVS) Enzymatic Assay for human Ephrin type-A Receptor 1 (EphA1) (AID 2283158);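 further: activity is signal loss versus DMSO meaning EphA1 kinase inhibition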
# How it was run: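 Chemicals first tested in duplicate at 25 uM against recombinant EphA1 with a fluorescent substrate; those passing threshold went to singleton dose-response topping at 50 uM. Activity read 1 h later as mobility-shift fluorescence, loss of signal relative to DMSO.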
# [6] = target: Glycogen synthase kinase-3 beta (Homo sapiens) (UniProt P49841); assay: NVS_ENZ_hGSK3b: NovaScreen (NVS) Enzymatic Assay for human Glycogen Synthase Kinase-3 beta (GSK3b) (AID 2283165)
# How it was run: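 Recombinant enzyme with specific fluorescent substrate, 1 h, product separated by electrophoretic mobility shift. Primary duplicate screen at 25 uM; actives (e.g. 30% inhibition) followed in singleton concentration-response to 50 uM. Signal loss fitted versus DMSO.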
# [7] = target: human Janus Kinase 2 (Jak2), JAK2 (gene 3717) (UniProt O60674); assay: NVS_ENZ_hJak2: NovaScreen (NVS) Enzymatic Assay for human Janus Kinase 2 (Jak2) (AID 2283169)
# How it was run: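 Cell-free recombinant human JAK2 enzyme activity assay, fluorescence/electrophoretic mobility shift read 1 h after dosing. Screened in duplicate at 25 uM, then concentration-response up to 50 uM; activity as signal loss relative to DMSO.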
# [8] = target: Histone deacetylase 3 (Homo sapiens) (UniProt O15379); assay: NVS_ENZ_hHDAC3: NovaScreen (NVS) Enzymatic Assay for human Histone Deacetylase 3 (HDAC3) (AID 2283163)
# How it was run: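 Recombinant human HDAC3 with fluorescent substrate, 1 h after dosing; product separated from substrate by electrophoretic mobility shift and read by fluorescence. Primary screen at 25 uM in duplicate; actives (e.g. ≥30% inhibition) retested in concentration-response up to 50 uM.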
# [9] = target: human Mitogen- and Stress-activated Protein Kinase-1 (Msk1), RPS6KA5 (gene 9252) (UniProt O75582); assay: NVS_ENZ_hMsk1: NovaScreen (NVS) Enzymatic Assay for human Mitogen- and Stress-activated Protein Kinase-1 (Msk1) (AID 2283187)
# How it was run: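 Recombinant kinase with fluorescent substrate; product separated by electrophoretic mobility shift, read 1 h after dosing. Screened in duplicate at 25 uM; hits (e.g. ≥30% inhibition) tested in concentration–response up to 50 uM. DMSO baseline.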
# [10] = target: human Matrix Metalloproteinase-7 (MMP7), MMP7 (gene 4316) (UniProt P09237); assay: NVS_ENZ_hMMP7: NovaScreen (NVS) Enzymatic Assay for human Matrix Metalloproteinase-7 (MMP7) (AID 2283183)
# How it was run: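 Cell-free fluorescence enzymatic assay read 1 h after compound addition, activity loss analyzed against DMSO. Primary duplicate testing at 25 uM; compounds meeting threshold rerun in singleton concentration-response up to 50 uM.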
# [11] = target: Mitogen-activated protein kinase 3 (Homo sapiens) (UniProt P27361); assay: NVS_ENZ_hMAPK3: NovaScreen (NVS) Enzymatic Assay for human Mitogen-Activated Protein Kinase 3 (MAPK 3) (AID 2283177)
# How it was run: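 Cell-free enzymatic assay with recombinant protein and specific substrate; fluorescence and electrophoretic mobility shift read-out 1 h after dosing. Primary screen duplicate at 25 uM; actives then run in concentration-response up to 50 uM, loss of signal versus DMSO.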
# [12] = target: human FYN Proto-Oncogene, Src family Tyrosine Kinase (Fyn), FYN (gene 2534) (UniProt P06241); assay: NVS_ENZ_hFyn: NovaScreen (NVS) Enzymatic Assay for human FYN Proto-Oncogene, Src family Tyrosine Kinase (Fyn) (AID 2283161)
# How it was run: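 Recombinant enzyme with fluorescent substrate, product separated by electrophoretic mobility shift; read 1 h after dosing. Duplicate 25 uM single-point screen, actives retested in concentration series; loss of signal vs DMSO.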
# [13] = target: human c-Jun N-terminal Kinases (JNK2), MAPK9 (gene 5601) (UniProt P45984); assay: NVS_ENZ_hJNK2: NovaScreen (NVS) Enzymatic Assay for human c-Jun N-terminal Kinases (JNK2) (AID 2283171)
# How it was run: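 Cell-free recombinant human JNK2 activity assay; fluorescent substrate and product separated by electrophoretic mobility shift, read 1 h after dosing. Primary duplicate screen at 25 uM; actives run in concentration-response up to 50 uM, relative to DMSO.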
# [14] = target: human LYN Proto-Oncogene, Src family Tyrosine Kinase (LynA), LYN (gene 4067) (UniProt P07948); assay: NVS_ENZ_hLynA: NovaScreen (NVS) Enzymatic Assay for human LYN Proto-Oncogene, Src family Tyrosine Kinase (LynA) (AID 2283173)
# How it was run: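 Recombinant kinase with fluorescent substrate; product separated from substrate by electrophoretic mobility shift and read 1 h after dosing. Duplicate screen at 25 uM, then concentration-response up to 50 uM; activity scored as signal loss against DMSO.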
# [15] = target: human Dual Specificity Protein Phosphatase 3 (DUSP3), DUSP3 (gene 1845) (UniProt P51452); assay: NVS_ENZ_hDUSP3: NovaScreen (NVS) Enzymatic Assay for human Dual Specificity Protein Phosphatase 3 (DUSP3) (AID 2283152);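 further: phosphatase activity of recombinant human DUSP3 on a fluorogenic substrate without cells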
# How it was run: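 Cell-free assay with recombinant human DUSP3 and fluorogenic substrate, read by fluorescence intensity. Primary screen ran duplicate at 25 uM; actives followed up in concentration series; loss of signal versus DMSO scored.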
# [16] = target: human MAP Kinase-Activated Protein Kinase 2 (MAPKAPK2), MAPKAPK2 (gene 9261) (UniProt P49137); assay: NVS_ENZ_hMAPKAPK2: NovaScreen (NVS) Enzymatic Assay for human MAP Kinase-Activated Protein Kinase 2 (MAPKAPK2) (AID 2283178)
# How it was run: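 Cell-free recombinant human MAPKAPK2 activity measured by fluorescence with electrophoretic mobility shift separation of substrate and product, 1 hr after dosing. Loss of signal versus DMSO; primary screen at 25 uM, concentration-response up to 50 uM.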
# [17] = target: Collagenase 3 (Homo sapiens) (UniProt P45452); assay: NVS_ENZ_hMMP13: NovaScreen (NVS) Enzymatic Assay for human Matrix Metalloproteinase-13 (MMP13) (AID 2283182)
# How it was run: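 Recombinant MMP13 cleaving fluorescent substrate, cell-free, measured 1 h after dosing. Primary duplicate screen at 25 uM; actives tested in concentration-response up to 50 uM; loss of signal relative to DMSO.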
# [18] = target: human Matrix Metalloproteinase-2 (MMP2), MMP2 (gene 4313) (UniProt P08253); assay: NVS_ENZ_hMMP2: NovaScreen (NVS) Enzymatic Assay for human Matrix Metalloproteinase-2 (MMP2) (AID 2283184)
# How it was run: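 Cell-free recombinant MMP2 activity with a fluorescent substrate, read 1 h after dosing. Primary screen in duplicate at 25 uM; actives then run in concentration series; loss of signal fitted versus DMSO.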
# [19] = target: human Matrix Metalloproteinase-9 (MMP9), MMP9 (gene 4318) (UniProt P14780); assay: NVS_ENZ_hMMP9: NovaScreen (NVS) Enzymatic Assay for human Matrix Metalloproteinase-9 (MMP9) (AID 2283190);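 further: cell-free recombinant MMP9 protease activity read by fluorescent substrate signal; active means inhibition seen as loss of fluorescence signal versus DMSO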
# How it was run: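 Extracted enzyme, fluorescent substrate, 1 h post-dose read. Single conc 25 uM in duplicate, then concentration series for actives. Activity = signal loss relative to DMSO negative control.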
# Sequence of human Dual Specificity Protein Phosphatase 3 (DUSP3), DUSP3 (gene 1845) (P51452 whole entry, looked up): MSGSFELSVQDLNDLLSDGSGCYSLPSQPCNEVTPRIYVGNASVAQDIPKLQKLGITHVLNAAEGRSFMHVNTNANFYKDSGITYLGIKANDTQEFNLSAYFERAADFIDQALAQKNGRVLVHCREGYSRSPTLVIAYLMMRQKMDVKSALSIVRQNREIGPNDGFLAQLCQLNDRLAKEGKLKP
# Sequence of human Elastase, ELANE (gene 1991) (P08246 whole entry, looked up): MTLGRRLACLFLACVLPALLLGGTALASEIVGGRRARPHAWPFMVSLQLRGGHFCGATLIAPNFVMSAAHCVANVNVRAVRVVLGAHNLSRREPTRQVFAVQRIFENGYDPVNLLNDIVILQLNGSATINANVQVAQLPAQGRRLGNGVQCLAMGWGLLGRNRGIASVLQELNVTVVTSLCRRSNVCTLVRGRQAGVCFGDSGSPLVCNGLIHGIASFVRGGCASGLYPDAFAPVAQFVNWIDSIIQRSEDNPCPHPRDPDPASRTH
# Sequence of human Matrix Metalloproteinase-3 (MMP3), MMP3 (gene 4314) (P08254 whole entry, looked up): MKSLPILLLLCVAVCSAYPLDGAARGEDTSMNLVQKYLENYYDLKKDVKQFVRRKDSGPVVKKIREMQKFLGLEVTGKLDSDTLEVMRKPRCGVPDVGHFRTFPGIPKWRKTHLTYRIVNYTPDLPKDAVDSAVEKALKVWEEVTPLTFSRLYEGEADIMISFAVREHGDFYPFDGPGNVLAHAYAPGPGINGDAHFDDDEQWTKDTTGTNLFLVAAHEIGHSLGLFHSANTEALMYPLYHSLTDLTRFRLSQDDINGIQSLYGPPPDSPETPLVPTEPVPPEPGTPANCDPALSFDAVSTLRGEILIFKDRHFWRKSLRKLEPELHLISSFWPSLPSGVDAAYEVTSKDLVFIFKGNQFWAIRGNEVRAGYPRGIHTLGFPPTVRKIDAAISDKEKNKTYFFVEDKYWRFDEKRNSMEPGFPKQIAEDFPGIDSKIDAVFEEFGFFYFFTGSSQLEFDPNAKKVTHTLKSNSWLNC
# Sequence of human Esterase Plasma (ES), BCHE (gene 590) (P06276 whole entry, looked up): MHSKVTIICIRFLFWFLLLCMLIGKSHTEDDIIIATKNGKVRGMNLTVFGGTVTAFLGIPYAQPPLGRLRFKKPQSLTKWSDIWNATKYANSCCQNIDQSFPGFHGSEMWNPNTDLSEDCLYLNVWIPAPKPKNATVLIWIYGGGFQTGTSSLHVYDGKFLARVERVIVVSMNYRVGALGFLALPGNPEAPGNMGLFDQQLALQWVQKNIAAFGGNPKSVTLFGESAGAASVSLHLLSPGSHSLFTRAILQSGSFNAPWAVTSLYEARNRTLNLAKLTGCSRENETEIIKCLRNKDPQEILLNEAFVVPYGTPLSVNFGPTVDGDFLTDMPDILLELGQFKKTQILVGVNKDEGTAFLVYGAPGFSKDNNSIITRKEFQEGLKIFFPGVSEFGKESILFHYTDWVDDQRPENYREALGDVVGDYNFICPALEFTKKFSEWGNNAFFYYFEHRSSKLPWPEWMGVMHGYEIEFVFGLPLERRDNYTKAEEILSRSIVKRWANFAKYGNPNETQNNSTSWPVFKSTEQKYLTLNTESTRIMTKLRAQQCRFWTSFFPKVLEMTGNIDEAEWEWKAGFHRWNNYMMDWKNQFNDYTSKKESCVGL
# Sequence of Glycogen synthase kinase-3 beta (Homo sapiens) (P49841 whole entry, looked up): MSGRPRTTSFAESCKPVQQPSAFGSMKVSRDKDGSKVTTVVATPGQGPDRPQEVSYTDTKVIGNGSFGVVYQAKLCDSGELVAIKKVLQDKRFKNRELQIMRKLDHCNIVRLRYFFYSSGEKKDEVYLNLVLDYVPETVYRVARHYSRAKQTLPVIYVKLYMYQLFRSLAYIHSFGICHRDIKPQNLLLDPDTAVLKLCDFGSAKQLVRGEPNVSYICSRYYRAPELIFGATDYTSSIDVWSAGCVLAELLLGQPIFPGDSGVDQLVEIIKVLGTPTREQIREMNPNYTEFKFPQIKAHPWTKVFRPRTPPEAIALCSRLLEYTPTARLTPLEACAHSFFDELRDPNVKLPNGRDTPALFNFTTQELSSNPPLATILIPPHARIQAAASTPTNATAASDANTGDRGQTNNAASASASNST
# Sequence of human Ephrin type-A Receptor 1 (EphA1), EPHA1 (gene 2041) (P21709 whole entry, looked up): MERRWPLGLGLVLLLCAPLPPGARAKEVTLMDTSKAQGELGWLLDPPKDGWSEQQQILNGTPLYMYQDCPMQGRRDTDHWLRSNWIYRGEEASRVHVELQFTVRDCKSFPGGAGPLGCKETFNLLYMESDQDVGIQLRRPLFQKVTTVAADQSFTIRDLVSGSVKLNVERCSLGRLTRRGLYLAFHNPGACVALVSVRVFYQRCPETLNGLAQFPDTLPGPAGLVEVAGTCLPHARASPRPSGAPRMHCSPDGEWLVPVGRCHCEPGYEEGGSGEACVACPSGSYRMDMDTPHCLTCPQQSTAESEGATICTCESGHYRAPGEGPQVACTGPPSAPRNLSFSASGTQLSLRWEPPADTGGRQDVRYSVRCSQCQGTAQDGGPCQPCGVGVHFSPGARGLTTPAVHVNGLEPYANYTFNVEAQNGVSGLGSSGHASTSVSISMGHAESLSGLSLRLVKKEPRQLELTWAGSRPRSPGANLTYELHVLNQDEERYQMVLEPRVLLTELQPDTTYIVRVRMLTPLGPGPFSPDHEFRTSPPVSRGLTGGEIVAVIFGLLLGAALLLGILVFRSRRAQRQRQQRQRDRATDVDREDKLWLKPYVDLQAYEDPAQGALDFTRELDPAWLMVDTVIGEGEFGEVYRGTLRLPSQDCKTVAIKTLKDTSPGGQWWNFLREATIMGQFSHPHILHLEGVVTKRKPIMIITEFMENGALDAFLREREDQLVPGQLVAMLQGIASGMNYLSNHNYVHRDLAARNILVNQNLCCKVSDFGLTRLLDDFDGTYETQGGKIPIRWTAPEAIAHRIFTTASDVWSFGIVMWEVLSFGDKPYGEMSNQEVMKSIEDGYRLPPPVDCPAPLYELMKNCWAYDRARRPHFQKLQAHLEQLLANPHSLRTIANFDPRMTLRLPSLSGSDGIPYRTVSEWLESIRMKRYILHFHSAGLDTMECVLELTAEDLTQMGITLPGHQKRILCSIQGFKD
# Sequence of human Janus Kinase 2 (Jak2), JAK2 (gene 3717) (O60674 whole entry, looked up): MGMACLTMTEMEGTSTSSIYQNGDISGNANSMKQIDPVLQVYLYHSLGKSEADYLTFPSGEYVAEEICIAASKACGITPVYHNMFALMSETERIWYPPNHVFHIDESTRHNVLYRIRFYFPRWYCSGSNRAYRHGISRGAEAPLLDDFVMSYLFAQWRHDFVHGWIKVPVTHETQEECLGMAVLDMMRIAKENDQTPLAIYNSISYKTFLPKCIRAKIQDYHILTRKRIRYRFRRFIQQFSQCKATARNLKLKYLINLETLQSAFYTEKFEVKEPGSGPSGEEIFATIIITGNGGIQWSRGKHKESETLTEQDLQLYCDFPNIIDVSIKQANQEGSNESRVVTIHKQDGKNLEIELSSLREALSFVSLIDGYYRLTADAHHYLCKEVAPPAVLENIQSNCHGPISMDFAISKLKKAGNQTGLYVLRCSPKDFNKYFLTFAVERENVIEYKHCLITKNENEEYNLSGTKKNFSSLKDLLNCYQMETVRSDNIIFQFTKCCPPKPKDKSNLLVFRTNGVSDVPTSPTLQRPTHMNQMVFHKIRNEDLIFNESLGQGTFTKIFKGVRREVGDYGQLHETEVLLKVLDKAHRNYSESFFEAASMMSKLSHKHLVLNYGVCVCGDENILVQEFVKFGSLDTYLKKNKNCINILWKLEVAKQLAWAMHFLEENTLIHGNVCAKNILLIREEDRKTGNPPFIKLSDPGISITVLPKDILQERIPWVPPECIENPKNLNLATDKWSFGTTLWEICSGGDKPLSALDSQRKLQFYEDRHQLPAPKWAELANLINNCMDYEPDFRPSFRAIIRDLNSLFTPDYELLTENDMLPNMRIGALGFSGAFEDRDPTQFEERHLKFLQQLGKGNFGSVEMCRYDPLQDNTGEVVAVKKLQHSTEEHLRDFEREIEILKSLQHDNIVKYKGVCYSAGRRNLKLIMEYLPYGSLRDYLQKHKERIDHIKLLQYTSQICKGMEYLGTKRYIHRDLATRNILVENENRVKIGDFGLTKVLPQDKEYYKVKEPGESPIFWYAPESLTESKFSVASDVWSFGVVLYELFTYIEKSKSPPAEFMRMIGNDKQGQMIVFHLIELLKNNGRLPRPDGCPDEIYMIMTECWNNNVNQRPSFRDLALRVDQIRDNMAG
# Sequence of human Colony Stimulating Factor 1 Receptor (CSF1R), CSF1R (gene 1436) (P07333 whole entry, looked up): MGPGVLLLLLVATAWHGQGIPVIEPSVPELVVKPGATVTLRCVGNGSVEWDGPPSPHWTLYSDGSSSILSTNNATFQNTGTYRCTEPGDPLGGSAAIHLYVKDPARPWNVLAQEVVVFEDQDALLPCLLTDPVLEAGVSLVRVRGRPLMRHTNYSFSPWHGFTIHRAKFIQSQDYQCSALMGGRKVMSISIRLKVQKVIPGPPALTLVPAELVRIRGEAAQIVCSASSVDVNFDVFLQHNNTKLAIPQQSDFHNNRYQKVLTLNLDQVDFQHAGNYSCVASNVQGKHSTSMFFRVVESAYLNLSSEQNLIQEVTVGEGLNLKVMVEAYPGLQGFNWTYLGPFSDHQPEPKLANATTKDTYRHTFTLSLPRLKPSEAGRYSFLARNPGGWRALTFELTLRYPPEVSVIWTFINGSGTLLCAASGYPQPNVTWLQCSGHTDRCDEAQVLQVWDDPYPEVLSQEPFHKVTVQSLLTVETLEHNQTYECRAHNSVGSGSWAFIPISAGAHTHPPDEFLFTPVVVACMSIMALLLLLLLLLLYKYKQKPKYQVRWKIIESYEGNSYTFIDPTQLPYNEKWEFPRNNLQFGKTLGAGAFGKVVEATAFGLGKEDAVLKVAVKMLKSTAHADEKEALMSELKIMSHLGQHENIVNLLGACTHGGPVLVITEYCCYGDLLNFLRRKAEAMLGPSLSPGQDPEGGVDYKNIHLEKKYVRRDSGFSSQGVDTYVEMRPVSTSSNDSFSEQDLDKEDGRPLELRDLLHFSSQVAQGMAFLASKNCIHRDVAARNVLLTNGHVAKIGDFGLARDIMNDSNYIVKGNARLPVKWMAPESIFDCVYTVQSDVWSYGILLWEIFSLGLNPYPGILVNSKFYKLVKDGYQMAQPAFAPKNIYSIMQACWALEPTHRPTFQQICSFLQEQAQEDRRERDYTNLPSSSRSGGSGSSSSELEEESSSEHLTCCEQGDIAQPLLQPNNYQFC
smiles,measurement,setting,value
Cc1[nH]cnc1C[C@H]1CCc2c(C)c3ccccc3n2C1=O,AC50,[1],14.4 µM (active)
same,AC50,[2],29.9 µM (active)
COc1ccc2sc(C(=O)Nc3nnn[nH]3)c(OC(C)C)c2c1,outcome,[3],inactive
same,outcome,[4],inactive
same,outcome,[5],inactive
same,AC50,[6],1.42 µM (active)
same,AC50,[7],8.74 µM (active)
same,AC50,[2],46.7 µM (active)
O=C(O)CC(O)C(=O)O (stereo not drawn),outcome,[1],inactive
same,outcome,[8],inactive
same,outcome,[7],inactive
same,outcome,[9],inactive
COc1ccc(-n2nc(C(F)F)cc2-c2ccc(S(C)=O)cc2)cc1 (stereo not drawn),outcome,[3],inactive
CC/C(=C\C(=N/O)C(N)=O)C(C)[N+](=O)[O-] (stereo not drawn),outcome,[5],inactive
CCCC(=O)OCC,outcome,[6],inactive
CN(C)c1ccc(Cc2ccc(N(C)C)cc2)cc1,outcome,[6],inactive
CCCN(C1CCN(C(=O)C2CCNCC2)CC1)[C@@H]1CCc2ccc(OC)cc2C1,outcome,[1],inactive
CN(C)c1ccc(N=NS(=O)(=O)O)cc1,outcome,[3],inactive
same,outcome,[5],inactive
same,outcome,[6],inactive
CC1=CC(=O)CC(C)(C)C1,outcome,[6],inactive
CCOc1cccc(-n2cc(C(=O)N3CCN(c4cc(C(=O)O)c5ccccc5c4)CC3)nc2-c2ccc(C)cc2)c1,AC50,[4],6.63 µM (active)
CC(C)CCO,outcome,[5],inactive
same,outcome,[10],inactive
same,outcome,[2],inactive
CCCCC(CC)COC(=O)CCCCCCCCC(=O)OCC(CC)CCCC (stereo not drawn),AC50,[4],23.4 µM (active)
same,outcome,[11],inactive
C[C@](N)(Cc1ccc(O)c(O)c1)C(=O)O,outcome,[3],inactive
Cc1ccc(N)cc1O,outcome,[3],inactive
same,outcome,[5],inactive
same,outcome,[12],inactive
same,outcome,[8],inactive
same,outcome,[6],inactive
same,outcome,[13],inactive
same,outcome,[14],inactive
same,AC50,[11],20.1 µM (active)
same,outcome,[9],inactive
Nc1ccc(Nc2ccccc2)cc1,AC50,[15],7.11 µM (active)
same,AC50,[1],29.8 µM (active)
same,outcome,[16],inactive
same,AC50,[17],5.61 µM (active)
O=C(O)c1cc(N=Nc2ccc(S(=O)(=O)Nc3ccccn3)cc2)ccc1O,outcome,[3],inactive
same,AC50,[15],14 µM (active)
same,outcome,[5],inactive
same,outcome,[6],inactive
same,outcome,[7],inactive
same,outcome,[13],inactive
same,outcome,[16],inactive
same,AC50,[17],19.5 µM (active)
same,outcome,[18],inactive
same,AC50,[19],7.16 µM (active)
CCC(C)(C)C(=O)O[C@H]1C[C@@H](C)C=C2C=C[C@H](C)[C@H](CC[C@@H]3C[C@@H](O)CC(=O)O3)[C@H]21,AC50,[15],12.1 µM (active)
same,outcome,[4],inactive
same,outcome,[1],inactive
Oc1ccc2c(c1)-c1ccccc1C2,AC50,[4],23 µM (active)
same,outcome,[1],inactive
COc1ccc(/C=C/S(=O)(=O)NC(=O)c2ccc(C)cc2Cl)cc1,outcome,[5],inactive
CCn1nc(Cc2ccccc2)cc1C1CCN(C[C@H]2C[C@H](N(C)[C@@H](C(=O)O)C(C)C)C[C@@H]2c2cccc(F)c2)CC1,AC50,[1],13 µM (active)
CC[C@H]1CC[C@H](NCc2cc3c(cc2OC)[C@H]2C[C@H]2C(=O)N3C)[C@H](c2ccccc2)N1,AC50,[1],17.3 µM (active)
same,outcome,[7],inactive
CCCCC(CC)COC(=O)c1ccc(C(=O)OCC(CC)CCCC)cc1 (stereo not drawn),outcome,[4],inactive
same,outcome,[17],inactive
same,outcome,[18],inactive
same,outcome,[19],inactive
O=C(OC[C@H]1O[C@@H](OC(=O)c2cc(O)c(O)c(OC(=O)c3cc(O)c(O)c(O)c3)c2)[C@H](OC(=O)c2cc(O)c(O)c(OC(=O)c3cc(O)c(O)c(O)c3)c2)[C@@H](OC(=O)c2cc(O)c(O)c(OC(=O)c3cc(O)c(O)c(O)c3)c2)[C@@H]1OC(=O)c1cc(O)c(O)c(OC(=O)c2cc(O)c(O)c(O)c2)c1)c1cc(O)c(O)c(OC(=O)c2cc(O)c(O)c(O)c2)c1,AC50,[15],3.95 µM (active)
same,AC50,[4],0.0537 µM (active)
same,AC50,[6],0.000698 µM (active)
same,AC50,[2],0.437 µM (active)
CCOC(=O)COc1ccc2c(c1)CC(NCC(O)c1cccc(Cl)c1)CC2 (stereo not drawn),AC50,[1],10.9 µM (active)
same,outcome,[6],inactive
CCN(C(=O)c1cc(C)cc(OC[C@H](C)Nc2ccncc2)c1)C(C)C,outcome,[3],inactive
same,AC50,[1],11.8 µM (active)
same,outcome,[6],inactive
